Where a name gives a salt, the structure may show the parent alone. ± gives the standard deviation of the averaged measurements.
Tests used:
Assay in all cases: growth (OD600 after 10 h); higher = more growth (less inhibition)
[1] = tested on: E. coli TESEC Alr+ wild-type control; details: compound 0.1 mM; raw OD600 reference: median of DMSO wells 0.241, cell-free background 0.041
Protocol: (§1)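 TESEC Mtb Alr E. coli, or the Alr+ wild-type control, in 384-well plates with Prestwick library compounds at 0.1 mM and 1% DMSO, across arabinose induction levels of 1E3 to 1E7 nM. Growth is read as OD600 after 10 h at 37 °C in triplicate biological replicates.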

[2] = tested on: E. coli TESEC Mtb Alr; details: compound 0.1 mM
Protocol: as §1

[3] = tested on: E. coli TESEC Mtb Asd; details: compound 0.1 mM
Protocol: (§2)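 TESEC E. coli strains in which the native enzyme is deleted and replaced by arabinose-inducible Mtb Asd, DapB, CysH or TrpD, each grown in its selective medium. Strains were screened against the Prestwick library at 0.1 mM and 1% DMSO in 384-well format at low and high arabinose induction. Growth is read as OD600 after 10 h in triplicate.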

[4] = tested on: E. coli TESEC Mtb DapB; details: compound 0.1 mM
Protocol: as §2

[5] = tested on: E. coli TESEC Alr+ wild-type control; details: compound 0.1 mM; raw OD600 reference: median of DMSO wells 0.49, cell-free background 0.052
Protocol: (§3)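 TESEC Mtb Alr E. coli (ΔaraC ΔtolC ΔentC Δalr ΔdadX, arabinose-inducible Mtb Alr) or the Alr+ wild-type control strain, grown in defined M9-fructose medium without D-alanine in 96-well plates with Prestwick library compounds at 0.1 mM and 1% DMSO. Low Alr induction is 0.1 µM arabinose and high induction is 10 mM arabinose.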

[6] = tested on: E. coli TESEC Mtb Alr; details: compound 0.1 mM; remark: listed apart in the source
Protocol: as §3

[7] = arabinose 1000 nM, raw OD600 reference: median of DMSO wells 0.294, cell-free background 0.041
[8] = arabinose 10000 nM, raw OD600 reference: median of DMSO wells 0.264, cell-free background 0.041
[9] = arabinose 100000 nM, raw OD600 reference: median of DMSO wells 0.201, cell-free background 0.041
[10] = arabinose 1000000 nM, raw OD600 reference: median of DMSO wells 0.193, cell-free background 0.041
[11] = arabinose 10000000 nM, raw OD600 reference: median of DMSO wells 0.146, cell-free background 0.041
[12] = arabinose induction (level): High, raw OD600 reference: median of DMSO wells 0.331, cell-free background 0.041
[13] = arabinose induction (level): Low, raw OD600 reference: median of DMSO wells 0.417, cell-free background 0.041
[14] = arabinose induction (level): High, raw OD600 reference: median of DMSO wells […], cell-free background 0.041
[15] = arabinose induction (level): Low, raw OD600 reference: median of DMSO wells 0.227, cell-free background 0.041
[16] = arabinose 100 nM, raw OD600 reference: median of DMSO wells 0.413, cell-free background 0.052
[17] = arabinose 10000000 nM, raw OD600 reference: median of DMSO wells […], cell-free background 0.052

SMILES	growth [1]	growth [2, 7]	growth [2, 8]	growth [2, 9]	growth [2, 10]	growth [2, 11]	growth [3, 12]	growth [3, 13]	growth [4, 14]	growth [4, 15]	growth [5]	growth [6, 16]	growth [6, 17]
Cc1cc(C(C)(C)C)cc(C)c1CC1=NCCN1 [Xylometazoline hydrochloride]	0.226 ± 0.0033	0.285 ± 0.0055	0.261 ± 0.01	0.221 ± 0.011	0.164 ± 0.0057	0.161 ± 0.0028	0.272 ± 0.041	0.393 ± 0.066	0.173 ± 0.011	0.252 ± 0.059	0.4501 ± 0.0037	0.413 ± 0.015	0.331 ± 0.011
CCC1NC(=O)c2cc(S(N)(=O)=O)c(Cl)cc2N1 (configuration not stated) [Quinethazone]	0.248 ± 0.0085	0.281 ± 0.0094	0.266 ± 0.0054	0.219 ± 0.0029	0.199 ± 0.0047	0.13 ± 0.0037	0.419 ± 0.029	0.445 ± 0.051	0.212 ± 0.021	0.238 ± 0.047	0.463 ± 0.013	0.415 ± 0.006	0.354 ± 0.022
CC=C(C)C(=O)OC1C(OC(C)=O)C2(CO)C(O)CC3(C)C(=CCC4C5(C)CCC(OC6OC(C(=O)O)C(OC7OC(CO)C(O)C(O)C7O)C(O)C6OC6OC(CO)C(O)C(O)C6O)C(C)(CO)C5CCC43C)C2CC1(C)C (stereo not drawn) [Beta-Escin]	0.289 ± 0.0075	0.333 ± 0.0081	0.24 ± 0.0056	0.366 ± 0.011	0.151 ± 0.0075	0.226 ± 0.01	0.271 ± 0.026	0.342 ± 0.048	0.329 ± 0.018	0.323 ± 0.0085	0.438 ± 0.02	0.438 ± 0.018	0.392 ± 0.011
CC(C)[C@H]1CC[C@H](C(=O)N[C@H](Cc2ccccc2)C(=O)O)CC1 [Nateglinide]	0.181 ± 0.0028	0.277 ± 0.0054	0.246 ± 0.019	0.169 ± 0.0079	0.114 ± 0.0027	0.147 ± 0.0056	0.229 ± 0.039	0.23 ± 0.021	0.1583 ± 0.001	0.217 ± 0.06	0.6242 ± 0.0051	0.22 ± 0.16	0.284 ± 0.009
c1ccc(CNc2ncnc3nc[nH]c23)cc1 [Aminopurine, 6-benzyl]	0.208 ± 0.0066	0.243 ± 0.0086	0.262 ± 0.006	0.19 ± 0.014	0.166 ± 0.0054	0.149 ± 0.013	0.279 ± 0.014	0.339 ± 0.072	0.169 ± 0.0055	0.197 ± 0.022	0.509 ± 0.077	0.416 ± 0.0048	0.361 ± 0.0061
CC(=O)OCC(=O)[C@@]1(O)CC[C@H]2[C@@H]3CCC4=CC(=O)C=C[C@]4(C)[C@@]3(F)[C@@H](O)C[C@@]21C [Isoflupredone acetate]	0.206 ± 0.028	0.266 ± 0.019	0.22 ± 0.0097	0.213 ± 0.015	0.128 ± 0.0061	0.13 ± 0.0065	0.348 ± 0.046	0.413 ± 0.056	0.21 ± 0.01	0.253 ± 0.038	0.422 ± 0.029	0.389 ± 0.0064	0.286 ± 0.01
CC(=O)c1ccc(S(=O)(=O)NC(=O)NC2CCCCC2)cc1 [Acetohexamide]	0.253 ± 0.0047	0.284 ± 0.0099	0.242 ± 0.0032	0.191 ± 0.024	0.162 ± 0.0024	0.156 ± 0.0038	0.268 ± 0.082	0.455 ± 0.029	0.19 ± 0.0083	0.232 ± 0.024	0.526 ± 0.01	0.405 ± 0.0044	0.316 ± 0.0099
NC(CO)C(=O)NNCc1ccc(O)c(O)c1O (configuration not stated) [Benserazide hydrochloride]	0.0616 ± 0.0013	0.246 ± 0.0069	0.224 ± 0.0028	0.205 ± 0.033	0.0994 ± 0.0023	0.124 ± 0.0056	0.186 ± 0.018	0.186 ± 0.0073	0.185 ± 0.023	0.227 ± 0.024	0.465 ± 0.036	0.337 ± 0.069	0.148 ± 0.03
Cc1cc2cc3c(C)cc(=O)oc3c(C)c2o1 [Trioxsalen]	0.253 ± 0.0068	0.312 ± 0.0079	0.258 ± 0.008	0.192 ± 0.0079	0.161 ± 0.0053	0.1653 ± 0.0007	0.454 ± 0.015	0.423 ± 0.0095	0.231 ± 0.032	0.237 ± 0.012	0.438 ± 0.0099	0.4096 ± 0.0037	0.324 ± 0.024
CC1(C)S[C@@H]2[C@H](NC(=O)[C@H](N)c3ccc(O)cc3)C(=O)N2[C@H]1C(=O)O [Amoxicillin]	0.242 ± 0.006	0.297 ± 0.0057	0.251 ± 0.0052	0.211 ± 0.033	0.186 ± 0.0034	0.14 ± 0.0024	0.358 ± 0.097	0.321 ± 0.037	0.217 ± 0.029	0.259 ± 0.046	0.572 ± 0.07	0.422 ± 0.011	0.378 ± 0.0083
Cn1cnc([N+](=O)[O-])c1Sc1ncnc2[nH]cnc12 [Azathioprine]	0.126 ± 0.017	0.0771 ± 0.0059	0.0744 ± 0.0045	0.0829 ± 0.005	0.0691 ± 0.0013	0.0849 ± 0.0021	0.347 ± 0.045	0.261 ± 0.043	0.202 ± 0.016	0.226 ± 0.019	0.27 ± 0.0092	0.312 ± 0.029	0.175 ± 0.0061
CNCCC(Oc1ccc(C(F)(F)F)cc1)c1ccccc1 (configuration not stated) [Fluoxetine hydrochloride]	0.129 ± 0.0027	0.0669 ± 0.0012	0.133 ± 0.0068	0.0693 ± 0.0015	0.0486 ± 0.00026	0.05543 ± 0.00047	0.0984 ± 0.0045	0.086 ± 0.016	0.142 ± 0.036	0.132 ± 0.0058	0.118 ± 0.11	0.411 ± 0.011	0.0614 ± 0.0047
CC(C)(O)c1ccccc1CC[C@@H](SCC1(CC(=O)O)CC1)c1cccc(/C=C/c2ccc3ccc(Cl)cc3n2)c1 [Montelukast]	0.24 ± 0.013	0.281 ± 0.0035	0.317 ± 0.012	0.31 ± 0.019	0.206 ± 0.0075	0.261 ± 0.012	0.219 ± 0.028	0.347 ± 0.065	0.183 ± 0.025	0.253 ± 0.023	0.566 ± 0.061	0.479 ± 0.027	0.376 ± 0.026
CC(C(=O)O)c1cccc(C(=O)c2ccccc2)c1 (configuration not stated) [Ketoprofen]	0.227 ± 0.0059	0.249 ± 0.014	0.271 ± 0.012	0.172 ± 0.012	0.191 ± 0.0088	0.145 ± 0.0059	0.247 ± 0.013	0.335 ± 0.038	0.184 ± 0.018	0.248 ± 0.058	0.533 ± 0.084	0.428 ± 0.018	0.36 ± 0.005

Source: the supplement of paper PMC9262897, “Low-cost anti-mycobacterial drug discovery using engineered E. coli” (Nature Communications, 2022)
